# Publication PMC5540273 (PLoS ONE, 2017)
# Where two headings read alike, the source gives them in different places.
# How the values were obtained:
# FYN = conditions: concentration: 1 μM, replicates: in singlicate; n = 1
# GAK = conditions: concentration: 1 μM, replicates: in singlicate; n = 1
# GCN2(Kin.Dom.2,S808G) = system: T1, GCN2(Kin.Dom.2,S808G); conditions: concentration: 1 μM, replicates: in singlicate; n = 1
# T1 construct: gene EIF2AK4
# GRK1 = conditions: concentration: 1 μM, replicates: in singlicate; n = 1
# GRK2 = system: T2, GRK2; conditions: concentration: 1 μM, replicates: in singlicate; n = 1
# T2 construct: gene ADRBK1
# GRK3 = system: T3, GRK3; conditions: concentration: 1 μM, replicates: in singlicate; n = 1
# T3 construct: gene ADRBK2
# GRK4 = conditions: concentration: 1 μM, replicates: in singlicate; n = 1
# GRK7 = conditions: concentration: 1 μM, replicates: in singlicate; n = 1
# GSK3A = conditions: concentration: 1 μM, replicates: in singlicate; n = 1
# GSK3B = conditions: n = 1
# HASPIN = system: T4, HASPIN; conditions: concentration: 1 μM, replicates: in singlicate; n = 1
# T4 construct: gene GSG2
# HCK = conditions: concentration: 1 μM, replicates: in singlicate; n = 1
# HIPK1 = conditions: concentration: 1 μM, replicates: in singlicate; n = 1
# HIPK2 = conditions: concentration: 1 μM, replicates: in singlicate; n = 1
# HIPK3 = conditions: concentration: 1 μM, replicates: in singlicate; n = 1
# HIPK4 = conditions: concentration: 1 μM, replicates: in singlicate; n = 1
# HPK1 = conditions: concentration: 1 μM, replicates: in singlicate; n = 1
# HUNK = conditions: concentration: 1 μM, replicates: in singlicate; n = 1
# ICK = conditions: concentration: 1 μM, replicates: in singlicate; n = 1
# IGF1R = conditions: concentration: 1 μM, replicates: in singlicate; n = 1
# [1] = concentration: 1 μM, replicates: in singlicate
# 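Further: KINOMEscan kinase panel screen.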
compound,measurement,setting,value
COc1cccc2c(-c3ccncc3)c(-c3ccc(F)cc3)nn12 [GW468513],%Inh,FYN,27%
same,%Inh,GAK,83%
same,%Inh,"GCN2(Kin.Dom.2,S808G)",18%
same,%Inh,GRK1,0%
same,%Inh,GRK2,0%
same,%Inh,GRK3,38%
same,%Inh,GRK4,0%
same,%Inh,GRK7,0%
same,%Inh,GSK3A,4%
same,%Inh,GSK3B; [1],3%
same,%Inh,HASPIN,15%
same,%Inh,HCK,0%
same,%Inh,HIPK1,0%
same,%Inh,HIPK2,0%
same,%Inh,HIPK3,10%
same,%Inh,HIPK4,4%
same,%Inh,HPK1,37%
same,%Inh,HUNK,18%
same,%Inh,ICK,9%
same,%Inh,IGF1R,9%
O=C(Nc1n[nH]c2nc(-c3cccc(O)c3)ccc12)C1CC1 [SB-711805],%Inh,FYN,0%
same,%Inh,GAK,23%
same,%Inh,"GCN2(Kin.Dom.2,S808G)",12%
same,%Inh,GRK1,24%
same,%Inh,GRK2,0%
same,%Inh,GRK3,0%
same,%Inh,GRK4,24%
same,%Inh,GRK7,3%
same,%Inh,GSK3A,98.8%
same,%Inh,GSK3B; 1 µM,96.3%
same,%Inh,HASPIN,45%
same,%Inh,HCK,15%
same,%Inh,HIPK1,57%
same,%Inh,HIPK2,27%
same,%Inh,HIPK3,31%
same,%Inh,HIPK4,7%
same,%Inh,HPK1,0%
same,%Inh,HUNK,0%
same,%Inh,ICK,53%
same,%Inh,IGF1R,0%
Fc1cc(Cl)ccc1Nc1ccnc2cc(-c3ccc(CN4CCOCC4)o3)ccc12 [GW560109],%Inh,FYN,90.9%
same,%Inh,GAK,84%
same,%Inh,"GCN2(Kin.Dom.2,S808G)",13%
same,%Inh,GRK1,5%
same,%Inh,GRK2,0%
same,%Inh,GRK3,46%
same,%Inh,GRK4,2%
same,%Inh,GRK7,0%
same,%Inh,GSK3A,1%
same,%Inh,GSK3B; [1],24%
same,%Inh,HASPIN,0%
same,%Inh,HCK,96.7%
same,%Inh,HIPK1,0%
same,%Inh,HIPK2,0%
same,%Inh,HIPK3,26%
same,%Inh,HIPK4,0%
same,%Inh,HPK1,27%
same,%Inh,HUNK,62%
same,%Inh,ICK,0%
same,%Inh,IGF1R,12%
CN(C)CCNS(=O)(=O)c1ccc(-c2ccnc3[nH]ccc23)cc1 [GSK977620],%Inh,FYN,18%
same,%Inh,GAK,1%
same,%Inh,"GCN2(Kin.Dom.2,S808G)",14%
same,%Inh,GRK1,71%
same,%Inh,GRK2,0%
same,%Inh,GRK3,72%
same,%Inh,GRK4,0%
same,%Inh,GRK7,86%
same,%Inh,GSK3A,0%
same,%Inh,GSK3B; [1],11%
same,%Inh,HASPIN,84%
same,%Inh,HCK,0%
same,%Inh,HIPK1,82%
same,%Inh,HIPK2,82%
same,%Inh,HIPK3,90.5%
same,%Inh,HIPK4,43%
same,%Inh,HPK1,42%
same,%Inh,HUNK,0%
same,%Inh,ICK,5%
same,%Inh,IGF1R,2%
CCn1cnc2c(NCc3ccccc3)ncnc21 [SKF-96418],%Inh,FYN,0%
same,%Inh,GAK,0%
same,%Inh,"GCN2(Kin.Dom.2,S808G)",0%
same,%Inh,GRK1,39%
same,%Inh,GRK2,0%
same,%Inh,GRK3,0%
same,%Inh,GRK4,6%
same,%Inh,GRK7,0%
same,%Inh,GSK3A,0%
same,%Inh,GSK3B; [1],35%
same,%Inh,HASPIN,10%
same,%Inh,HCK,9%
same,%Inh,HIPK1,27%
same,%Inh,HIPK2,9%
same,%Inh,HIPK3,33%
same,%Inh,HIPK4,33%
same,%Inh,HPK1,0%
same,%Inh,HUNK,48%
same,%Inh,ICK,0%
same,%Inh,IGF1R,0%
O=C(Nc1n[nH]c2nc(-c3ccccc3O)ccc12)C1CC1 [SB-711880],%Inh,FYN,0%
same,%Inh,GAK,0%
same,%Inh,"GCN2(Kin.Dom.2,S808G)",26%
same,%Inh,GRK1,49%
same,%Inh,GRK2,0%
same,%Inh,GRK3,0%
same,%Inh,GRK4,28%
same,%Inh,GRK7,12%
same,%Inh,GSK3A,87%
same,%Inh,GSK3B; 1 µM,53%
same,%Inh,HASPIN,0%
same,%Inh,HCK,0%
same,%Inh,HIPK1,27%
same,%Inh,HIPK2,7%
same,%Inh,HIPK3,0%
same,%Inh,HIPK4,0%
same,%Inh,HPK1,0%
same,%Inh,HUNK,0%
same,%Inh,ICK,26%
same,%Inh,IGF1R,0%
CCNc1nccc(-c2c(-c3ccc(F)cc3)ncn2C2CCN(C)CC2)n1,%Inh,FYN,0%
same,%Inh,GAK,57%
same,%Inh,"GCN2(Kin.Dom.2,S808G)",0%
same,%Inh,GRK1,0%
same,%Inh,GRK2,0%
same,%Inh,GRK3,0%
same,%Inh,GRK4,0%
same,%Inh,GRK7,0%
same,%Inh,GSK3A,21%
same,%Inh,GSK3B; [1],0%
same,%Inh,HASPIN,0%
same,%Inh,HCK,0%
same,%Inh,HIPK1,39%
same,%Inh,HIPK2,70%
same,%Inh,HIPK3,66%
same,%Inh,HIPK4,0%
same,%Inh,HPK1,0%
same,%Inh,HUNK,0%
same,%Inh,ICK,0%
same,%Inh,IGF1R,0%
NCCC(NC(=O)c1cc(Br)c(-c2ccnc3[nH]ccc23)s1)c1ccccc1.O=C(O)C(F)(F)F.O=C(O)C(F)(F)F (centres unmarked) [GSK1307810],%Inh,FYN,0%
same,%Inh,GAK,83%
same,%Inh,"GCN2(Kin.Dom.2,S808G)",0%
same,%Inh,GRK1,100%
same,%Inh,GRK2,82%
same,%Inh,GRK3,96.4%
same,%Inh,GRK4,72%
same,%Inh,GRK7,89%
same,%Inh,GSK3A,0%
same,%Inh,GSK3B; [1],20%
same,%Inh,HASPIN,97.6%
same,%Inh,HCK,0%
same,%Inh,HIPK1,53%
same,%Inh,HIPK2,9%
same,%Inh,HIPK3,67%
same,%Inh,HIPK4,93.3%
same,%Inh,HPK1,69%
same,%Inh,HUNK,0%
same,%Inh,ICK,0%
same,%Inh,IGF1R,0%
O=C(Nc1n[nH]c2nc(-c3ccccc3)ccc12)C1CC1 [SB-708999],%Inh,FYN,0%
same,%Inh,GAK,17%
same,%Inh,"GCN2(Kin.Dom.2,S808G)",0%
same,%Inh,GRK1,10%
same,%Inh,GRK2,0%
same,%Inh,GRK3,28%
same,%Inh,GRK4,9%
same,%Inh,GRK7,0%
same,%Inh,GSK3A,77%
same,%Inh,GSK3B; 1 µM,12%
same,%Inh,HASPIN,0%
same,%Inh,HCK,7%
same,%Inh,HIPK1,0%
same,%Inh,HIPK2,29%
same,%Inh,HIPK3,0%
same,%Inh,HIPK4,8%
same,%Inh,HPK1,54%
same,%Inh,HUNK,0%
same,%Inh,ICK,4%
same,%Inh,IGF1R,6%
Cl.Cl.NCC(NC(=O)c1cc(-c2cccnc2)c(-c2ccnc3[nH]ccc23)s1)c1ccccc1 (centres unmarked) [GSK1323434],%Inh,FYN,6%
same,%Inh,GAK,88%
same,%Inh,"GCN2(Kin.Dom.2,S808G)",0%
same,%Inh,GRK1,0%
same,%Inh,GRK2,8%
same,%Inh,GRK3,39%
same,%Inh,GRK4,4%
same,%Inh,GRK7,21%
same,%Inh,GSK3A,34%
same,%Inh,GSK3B; [1],22%
same,%Inh,HASPIN,96.4%
same,%Inh,HCK,0%
same,%Inh,HIPK1,69%
same,%Inh,HIPK2,67%
same,%Inh,HIPK3,86%
same,%Inh,HIPK4,64%
same,%Inh,HPK1,59%
same,%Inh,HUNK,0%
same,%Inh,ICK,4%
same,%Inh,IGF1R,0%
